Assay outcomes: PubChem BioAssay, Paczesny and Yang Labs, IUPUI and University of Michigan
ST2 IL33 inh: inhibitors of human ST2 (IL1RL1) binding to IL-33, primary screen, biochemical, AlphaLISA | AID 1259354, 2018 | AlphaLISA ST2-Fc/biotin-IL-33 interaction, 1 h | inhibition, % for hits at 17 µM | Interleukin-1 receptor-like 1 (Homo sapiens), Q01638 | actives 2.3% (n = 78,000); in the data active = inhibition above about 30%
Target sequence (Q01638 whole entry, looked up): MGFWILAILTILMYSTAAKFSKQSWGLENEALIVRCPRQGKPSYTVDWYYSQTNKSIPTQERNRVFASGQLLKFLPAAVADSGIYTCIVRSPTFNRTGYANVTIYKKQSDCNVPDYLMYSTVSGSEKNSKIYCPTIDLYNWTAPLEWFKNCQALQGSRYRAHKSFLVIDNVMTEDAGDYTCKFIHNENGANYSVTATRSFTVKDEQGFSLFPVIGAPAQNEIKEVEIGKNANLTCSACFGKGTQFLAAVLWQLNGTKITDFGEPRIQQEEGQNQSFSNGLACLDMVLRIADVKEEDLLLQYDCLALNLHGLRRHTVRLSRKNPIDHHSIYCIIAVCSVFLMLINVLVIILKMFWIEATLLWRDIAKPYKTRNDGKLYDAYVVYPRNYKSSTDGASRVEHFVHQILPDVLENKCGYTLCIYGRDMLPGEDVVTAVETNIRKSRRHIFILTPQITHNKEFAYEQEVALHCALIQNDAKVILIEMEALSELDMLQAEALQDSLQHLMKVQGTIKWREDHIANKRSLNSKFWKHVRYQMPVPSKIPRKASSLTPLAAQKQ
* marks the source's active call; other numbers are inactive results; i = inactive. This is one part of a sample in which hits are shown more often than they occur.

SMILES | ST2 IL33 inh
CC(C)N1C(=O)S/C(=C\c2ccc(-c3cccc(C(=O)O)c3)o2)C1=O | i
COC(=O)c1c[nH]n2c(=O)c(Cc3ccc(C)cc3)c(C)nc12 | i
CC(C)Sc1nnc(SC(C)C)c2ccccc12 | i
O=C(c1cn(CCN2CCCCC2)nn1)N1CCN(c2nc3ccccc3o2)CC1 | i
O=C(COc1ccccc1)OCC(=O)N1c2ccccc2Sc2ccccc21 | i
O=c1cc(-c2ccccc2)c2ccc(O)cc2o1 | i
CC1=NN(c2ccccc2)C(=O)/C1=C/c1ccccc1OCc1ccc(C(=O)O)cc1 | i
Cc1ccc(-c2csc(/C(C#N)=C/c3cccnc3)n2)c(C)c1 | 34%*
Cc1nc(-c2cccc(C(=O)N(CCN(C)C)Cc3ccc(C)s3)c2)no1 | i
COc1ccc(C(=O)n2c(=O)oc3cc([N+](=O)[O-])ccc32)cc1 | i
Cc1cccc(-c2nnc(-c3nc(NCc4ccccc4C)c4ccccc4n3)o2)c1 | i
CN(C)C(=NS(=O)(=O)c1ccc(Br)cc1)c1ccccc1 | i
CCCCOC(=O)Nc1ccccc1C(=O)N1CCCCC1 | i
Cc1ccccc1NCN1C(=O)c2cccc([N+](=O)[O-])c2C1=O | i
CNC(=O)N1C(=O)C(=O)c2ccccc21 | i
O=c1[nH]c(/C=C\c2ccccc2Cl)c([N+](=O)[O-])c(=O)[nH]1 | i
CC(C)C(C(=O)Nc1cccc(C(F)(F)F)c1)N1C(=O)c2ccccc2C1=O (stereo not drawn) | i
CCOc1ccc(NC2=CC(=NS(=O)(=O)c3ccc(F)cc3)c3ccccc3C2=O)cc1 | 95%*
O=C(CN1C(=O)C2CCCCN2c2ccc(C(=O)N3CCOCC3)cc21)Nc1ccc(Cl)cc1 (stereo not drawn) | i
Cc1ccc(C(=O)/C=C(\c2ccccc2)N2CCCCC2)cc1 | 30%*
Cc1noc(C)c1CC(=O)N1CCC(CCC(=O)NCc2cccnc2)CC1 | i
CCc1ccccc1-c1nc(OC)nc(OC)n1 | i
CN1CCN(C(=O)c2cn(Cc3cccc4ccccc34)nn2)CC1c1ccccc1 (stereo not drawn) | i
CN1CCN(c2ncccc2CNC(=O)C2CC=CCC2)CC1 (stereo not drawn) | i
O=C(CN1C(=O)/C(=C\c2cccc(Cl)c2)Sc2ccccc21)NCCN1CCOCC1 | 36%*
SMILES | ST2 IL33 inh
O=C(N[C@H]1CCN2C(=O)N(c3ccc(OC(F)(F)F)cc3)C(=O)[C@@H]2C1)c1ccncc1 | i
O=C(N=c1scc(-c2ccccc2)n1-c1ccccc1)c1ccco1 | i
Cc1cc(C)c2ccc(NN)nc2c1O | 34%*
Cc1nc(SCc2ccc(Cl)cc2)nc2ccccc12 | i
CCCCN(C)CCCNC(=O)CN1C(=O)/C(=C\c2cccc(Cl)c2)Sc2ccccc21 | 43%*
COc1ccccc1NS(=O)(=O)c1ccc(C(C)(C)C)cc1 | i
COc1ccc(CCN=CC2=C(O)CC(c3ccccc3)CC2=O)cc1OC (stereo not drawn) | i
O=C(CN1C(=O)c2ccccc2C1=O)Nc1ccc(Br)cc1C(=O)O | i
CC(C)Oc1cccc(C(=O)Nc2cc(-c3nc4ncccc4o3)ccc2Cl)c1 | i
O=C(CCn1c(=O)c2sccc2n(Cc2ccccc2)c1=O)NCc1ccccc1 | i
Cc1ccc(NC(=O)c2ccc(C)c(S(=O)(=O)Nc3ccccn3)c2)cc1 | i
COc1ccc(NC(=O)c2ccc(Cl)cc2)cc1 | i
C=C1c2cc(OCC)ccc2NC(=O)N1c1ccccc1 | i
COc1ccc(-c2noc([C@@H]3C[C@@H](O)CN3Cc3ccc(Cl)cc3)n2)cc1 | i
CN(CC(=O)N1CCCC1)S(=O)(=O)c1ccc2c(c1)CCC(=O)N2 | i
CCOc1ccc(N(CC)C(=O)Cc2cn(C)c3ccccc23)cc1 | i
Cc1ccc(Cl)cc1-c1ccc(/C=C/[N+](=O)[O-])o1 | 51%*
CCC(C)NC(=O)C1CC(=O)N(c2ccc(F)cc2)C1 (stereo not drawn) | 33%*
N#Cc1c(NC(=O)c2cc(-c3ccc4c(c3)OCO4)on2)sc2c1CCC2 | i
O=C(CC(c1ccc(O)cc1)c1ccccc1O)NC1CCCCCC1 (stereo not drawn) | i
Cc1cccc(C(=O)NC(C)c2ccccc2)c1 (stereo not drawn) | i
COc1ccc(N(C)C)cc1 | 32%*
CC1CCCC2(C1)C(C#N)=C(SCC(=O)Nc1ccc(Br)cc1)NC(=O)C2C#N (stereo not drawn) | i
